# Screening results deposited in PubChem by National Center for Advancing Translational Sciences (NCATS).
# Pf Dd2 growth – blocks in vitro growth of P. falciparum Dd2 | P. falciparum Dd2 growth, SYBR Green, 72 h | Potency, µM (doses to about 28.9 µM), for inactives: at the highest dose activity, negative = inhibition, actives largely listed as inhibitors | actives 4.3% (n = 120,000); active = well fitted inhibition curve with a large enough effect;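 also: plate controls were DMSO vehicle for no effect and reference drug for full effect; nearly all actives have a fitted effect of over 65% in size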
#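 Infected erythrocytes (Dd2, 0.3% parasitemia, 2.5% hematocrit final) are added to compound in RPMI-1640/Albumax II medium, grown 72 h at 37C in low oxygen, then lysed with saponin/Triton-X containing SYBR Green and read by fluorescence.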
# * marks the source's active call; other numbers are inactive results; i = inactive; [ ] = dose if it differs, or a comment. Shown is part of a subset that was picked to be rich in hits. Potency is read from the fitted curve at half-maximal effect.
SMILES,Pf Dd2 growth
CCOc1ccc(-c2nc3c(c(SCC(=O)Nc4ccccc4C)n2)Cc2ccccc2O3)cc1,-6.2%
CNc1nccc(N2CCC(CC(=O)NCCN3CCOCC3)CC2)n1,8.5%
CC(=O)c1ccc(NC(=O)c2nc3ccccc3nc2N2CCCCC2)cc1,i
Cc1ccc(-c2nnc(Nc3ccc(S(N)(=O)=O)cc3)c3ccccc23)cc1S(=O)(=O)N1CCCCC1,19.3%
O=C(Cc1c[nH]c2ncc(-c3ccccc3Oc3ccccc3)cc12)NCc1cccnc1,i
CCOc1ccc(N2CC(c3nc4ccccc4n3CCCOc3ccccc3)CC2=O)cc1 (configuration not stated),12.6µM*
COCCNC(=O)C[C@@H]1C[C@H]2O[C@H](CNCc3ccncc3F)[C@@H](O)[C@H]2O1,10.0%[44.1 µM]
CCn1c(C)c(C)c2cc(C(=O)NCc3ccc(F)cc3)ccc21,i
CNC(=O)[C@@H]1C[C@H](n2cc(CNC(=O)Nc3ccc(F)cc3F)nn2)CN1,-9.8%
O=C(NC[C@H]1O[C@@H]2C[C@@H](CC(=O)N3CCOCC3)O[C@@H]2[C@@H]1O)Nc1cccc(Cl)c1,10.5%
CCOc1ccccc1-c1nccn1C1COc2ccccc2C1 (configuration not stated),-12.2%
O=C(c1ccc2cc[nH]c2c1)N1CCC(N2C(=O)C3(CCCCC3)C2c2ccncc2)CC1 (configuration not stated),7.08µM*
COc1cc(CN2CCc3nc(N(C)C)[nH]c(=O)c3CC2)cc(OC)c1OC,-9.3%[5.79 µM]
CC(=O)N1CCC2(CC1)CC(N(Cc1ccc(F)cc1)C1CC1)CCO2 (configuration not stated),9.3%
CCOC(=O)c1c(C)oc2nc(C)nc(Nc3cc(C)ccc3OC)c12,-8.8%
CC(=O)N1CCCC1c1nc2ccccc2n1Cc1cc(C)ccc1C (configuration not stated),-2.2%
COCCC(=O)N1C[C@H]2OC(=O)N(CCc3ccc(OC)cc3)[C@H]2C1,-8.8%
O=C1NCc2ccccc2CC12CCN(Cc1cc(F)ccc1O)C2 (configuration not stated),11.2µM*
CC1CCN(S(=O)(=O)c2ccc3nc(NCc4ccc(N(C)C)cc4)ccc3c2)CC1,11.2µM*
CCC(=O)N1CCC(Oc2nccnc2N2CCOCC2)C1 (configuration not stated),34.3%
COc1ccc(Nc2cc(C(=O)NCCc3ccccc3)c3ccccc3n2)cc1OC,13.6%
O=C(C1CC1)N1CCc2nc(-c3ccc(Cl)cc3)nc(-c3ccccc3)c2C1,i
CN1C(=O)c2ccccc2Sc2ccc(NC(=O)N3CCN(c4ccccc4F)CC3)cc21,12.6µM*
Cc1ccc(Cn2c(CN3CCC(C(=O)NCc4ccccc4C)CC3)cc3ccccc32)cc1,-10.1%
Cc1cc(C)c(Cn2c(C(O)c3ccccc3)nc3ccccc32)c(C)c1 (configuration not stated),3.16µM*
SMILES,Pf Dd2 growth
CC(=O)Nc1ccc([C@H]2OCC(=O)N(CCN)[C@@H]2CO)cc1,21.0%[44.1 µM]
CC(C)c1noc(-c2cccn3c(CNC(=O)c4ccccc4)nnc23)n1,i
O=C1c2c(nc(CNCc3cnccn3)n2Cc2ccccc2)NCCN1Cc1cccc(Cl)c1,2.24µM*
COc1ccccc1CNC1(Cc2cc(CN3CCOCC3)on2)COC1,11.9%[44.1 µM]
Cc1noc(C)c1CC(=O)N1CCCC(c2nn(C)c(=O)n2C(C)C)C1 (configuration not stated),-16.7%
CCOc1ccc2c(c1)c(=O)c(S(=O)(=O)c1ccc(CC)cc1)cn2CC,-10.8%
Cc1cccc(CNC(=O)c2ccc3c(c2)c(C)c(C)n3Cc2ccccc2)c1,-3.3%
COc1cccc(-c2cn3c(n2)N(C(=O)C2CCC2)CCC3)c1,-59.1%
CNC(=O)c1cccc(-c2cnc(Nc3ccc(F)c(Cl)c3)c3c2CCO3)c1,11.2µM*
Cc1ccc(C(=O)N2CCC3(Cc4ccccc4NC3=O)C2)cc1 (configuration not stated),i
CCCn1ccc2oc(C)c(C(=O)NCc3ccc(CC)cc3)c2c1=O,-14.3%
C1CC(C2CCN(C3CCOCC3)CC2)CN1 (configuration not stated),-10.1%
COc1ccc(-c2ccc3nc(-c4ccc(C)c(F)c4)oc3c2)c(OC)c1OC,11.2%
CCc1nc2c(c(-c3ccc(O)cc3)n1)CCN(Cc1cccn1C)CC2,8.91µM*
CN(C)c1ccc(C(=O)NC2CCN(c3cc(-c4cccs4)[nH]n3)C2)cc1 (configuration not stated),i
CC(NC(=O)c1cccc(Nc2nc3ccccc3n3nnnc23)c1)c1ccccc1 (configuration not stated),5.4%
OCc1cccc(-c2ccc3ncc(Nc4ccc(OCCN5CCCC5)cc4)n3n2)c1,0.794µM*
COc1cccc(CNC(=O)C2CCCCC(=O)N2)c1OC (configuration not stated),i
CCCNC(=O)N1Cc2ccccc2OC2(CCN(C)CC2)C1,i
O=C(CCNc1c(-c2ccc(F)cc2)nc2cnccn12)NC1CCCC1,20.0%
